Bioassay records deposited in PubChem by National Center for Advancing Translational Sciences (NCATS).
Tb PYK inh: T. brucei pyruvate kinase inhibition; Q57TT1; TbPYK enzyme, Kinase-Glo Plus ATP luminescence, 45 min; Potency, µM (doses to about 76.8 µM), usual class: inhibitors; 410,000 tested, 0.12% active; also: nearly all actives have a fitted effect of over 50% in size
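Enzyme and substrate buffer are dispensed first and compound is pin-transferred. ADP at 130 uM final then starts the reaction, which runs 45 min at room temperature. Detection reagent is added for 10 min before luminescence is imaged.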
Sm TGR inh: inhibitors of Schistosoma mansoni thioredoxin glutathione reductase. Q962Y6. purified TGR, DTNB reduction, TNB absorbance 405 nm. Potency, µM (highest dose often 114 µM), usual class: inhibitors. 360,000 tested, 3% active; also: nearly all actives have a fitted effect of over 60% in size
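TGR 20 nM + NADPH 100 uM (dispensed conc.), cpd preinc 15 min RT; start with NADPH (500 uM addition) then DTNB (15 mM addition). Kinetic TNB absorbance, 405 nm filter. Four-parameter Hill fit across titration.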
Shiga inhibitor: Shiga toxin inhibition | Vero cells, Shiga toxin protein synthesis inhibition reporter | inhibition, % at 38.7 µM | 290,000 tested, 9.2% active; in the data active = inhibition mostly above about 28%, no sharp cut-off; inactive = mostly below about 43%
Giardia FBPA inh: inhibitors of Giardia lamblia fructose-1,6-bisphosphate aldolase | purified Giardia FBPA | 290,000 tested, 0.71% active | A8B2U2 | Potency, µM (highest dose often 59.6 µM), actives largely listed as inhibitors; also: nearly all actives have a fitted effect of over 55% in size
Target sequence (A8B2U2 whole entry, looked up): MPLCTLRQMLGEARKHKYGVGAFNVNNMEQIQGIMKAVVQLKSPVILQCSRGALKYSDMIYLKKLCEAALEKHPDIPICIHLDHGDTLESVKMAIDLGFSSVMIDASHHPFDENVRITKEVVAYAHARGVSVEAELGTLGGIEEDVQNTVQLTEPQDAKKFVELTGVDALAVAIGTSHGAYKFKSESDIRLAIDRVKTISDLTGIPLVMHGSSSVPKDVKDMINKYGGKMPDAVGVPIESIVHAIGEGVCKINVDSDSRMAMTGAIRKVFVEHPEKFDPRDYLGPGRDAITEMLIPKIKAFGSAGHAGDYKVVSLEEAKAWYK
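40 nM FBPA preincubated 10 min at RT with compound (up to 57.5 uM final), then substrate plus GAPDH/TPI/NAD/arsenate coupling and diaphorase/resazurin added. Fluorescence read after 20 min at RT, 525/598 nm.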
LmPK inh: inhibitors of Leishmania mexicana pyruvate kinase; Q27686; purified LmPK, Kinase-Glo ATP luminescence, 1 h; Potency, µM (top dose mostly 57.5 µM), hits mostly inhibitors; 290,000 tested, 0.37% active
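ATP generated from ADP (0.1 mM) and PEP (0.5 mM) by 0.1 nM LmPK over 1 h at room temperature (pH 7.2 imidazole buffer) was detected by coupled luciferase luminescence. Values were normalized to uninhibited and no-enzyme wells.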
Cycloheximide cs: affects cycloheximide protein synthesis inhibition readout, counter-screen | max response, % | 300,000 tested, 12% active | cell reporter, cycloheximide protein synthesis inhibition counterscreen; in the data active = max response mostly above about 13%, no sharp cut-off; inactive = mostly below about 14%; also: read at 38.3 µM for the half of the compounds with a filed dose
Each line names hits and unclear results; the compound was inactive in the other large screens. The sample as a whole holds a higher share of hits than the screen did. Unless noted, calls follow the shape of the dose curve; as a rule, active = well fitted curve in the direction sought with a large enough effect; inconclusive = small, poorly fitted or top-dose-only effect, or another doubt; inactive = no such curve, though single readings can be large; an effect the other way counts as inactive or inconclusive.

c1cc2c3c(cccc3c1)NC(c1ccc3c(c1)OCO3)N2	Sm TGR inh 17.8µM
CCCCc1nc2c(c3c1C[C@H](C)OC3)CN(C(=O)COC)CC2	none (no result: Tb PYK inh, Sm TGR inh, Shiga inhibitor, Cycloheximide cs)
CCOC(=O)c1cccc(NC(=O)CCC(=O)N2CC(C)Oc3ccc(C)cc32)c1 (configuration not stated)	none (no result: Shiga inhibitor, Giardia FBPA inh, LmPK inh, Cycloheximide cs)
CCCc1ccc2oc(C(=O)N3CCN(C4CCS(=O)(=O)C4)CC3)c(C)c2c1 (configuration not stated)	Cycloheximide cs 23 (no result: Giardia FBPA inh)
Cc1ccc(/C=N/c2sc3c(c2C#N)CCCCC3)o1	Tb PYK inh inconclusive, Sm TGR inh inconclusive, LmPK inh inconclusive
CC(=O)Oc1ccc(N2C(=O)C3C(C2=O)C2C=CC3C23CC3)cc1[N+](=O)[O-] (configuration not stated)	Sm TGR inh 18µM
COC(=O)CCC(=O)COc1ccc(OC)cc1C#N	Cycloheximide cs 23
COc1nc2ccccc2nc1CCC(=O)O	Sm TGR inh 0.1µM
CCCCN1C(C)=CC(=C2C(=O)c3ccccc3C2=O)C=C1C	none
O=C(Nc1ccc2c(c1)OCCO2)c1cnn(-c2ccccc2)n1	none (no result: Shiga inhibitor, Giardia FBPA inh, LmPK inh, Cycloheximide cs)
CN1CCN(C(=O)C2=C[C@H](c3ccc4c(c3)OCO4)C[C@H](OCCCCO)O2)CC1	none (no result: Sm TGR inh, Shiga inhibitor, Giardia FBPA inh, LmPK inh, Cycloheximide cs)
O=C(CSc1ccccc1)Nc1ccncc1	Cycloheximide cs 12
CCOc1ccc2c(c1)nc(SCC(=O)c1ccc(Br)s1)n2C	Sm TGR inh 35µM
Cc1cc(CNC(=O)COc2ccccc2F)c2ccccc2n1	Shiga inhibitor 87, Cycloheximide cs 37
Nc1c(C(=O)CSc2n[nH]c(-c3ccccc3)n2)c(=O)[nH]c(=O)n1C1CC1	none (no result: Shiga inhibitor, Giardia FBPA inh, LmPK inh, Cycloheximide cs)
N#Cc1c(/N=C/c2cc3ccccc3s2)sc2c1CCC2	Shiga inhibitor 33, Cycloheximide cs 20
CCOC(=O)c1ccc(CN(Cc2ccc(F)cc2)S(=O)(=O)c2ccc(F)cc2)cc1	none (no result: Shiga inhibitor, Giardia FBPA inh, LmPK inh, Cycloheximide cs)
CCCN1Cc2cccc(C(=O)Nc3cccc(C(=O)OCC)c3)c2C1=O	none (no result: Shiga inhibitor, Giardia FBPA inh, LmPK inh, Cycloheximide cs)
CCOc1ccc2nc(COC(=O)c3cccs3)c(C(=O)c3ccccc3)[n+]([O-])c2c1	none
OCCc1ccc(O)c(-n2nc3ccccc3n2)c1	Shiga inhibitor 59, Cycloheximide cs 22
Cn1c(CCNC(=O)c2ccco2)nc2cc(NC(=O)C3CCCCC3)ccc21	Shiga inhibitor 36.6, Cycloheximide cs 11.9
O=C(CSc1nc2ccccc2o1)NCc1ccc2c(c1)OCO2	Shiga inhibitor 27, Cycloheximide cs 15
COC(=O)CC(=O)CSc1nc2c(cc1C#N)CCCCC2	Shiga inhibitor 105, Cycloheximide cs 46
CCOC(=O)c1[nH]nc(C(=O)c2ccc(Br)cc2)c1O	Shiga inhibitor 63
Cc1ccn2c(C(=O)CSc3ccc(Cl)cc3)c(C)nc2c1	none
O=C(NC(=S)Nc1ccc2c(c1)OCCO2)c1cccc2ccccc12	Shiga inhibitor 76, Cycloheximide cs 37
COc1ccc(CCN(C)Cc2c(O)ccc3ccccc23)cc1OC	Sm TGR inh 1.4µM
Cc1occc1C(=O)Nc1ccc(OCc2ccccc2)cc1	Tb PYK inh inconclusive
COCCn1c(SCC(=O)N2CCCC2)nnc1C(C)C	none
O=C(N=Nc1c(O)n(Cc2ccccc2)c2ccccc12)c1cc2ccccc2cc1O	Giardia FBPA inh inconclusive, Cycloheximide cs 16
COc1ccc(Cn2c(CCC(=O)NCc3cccc(Cl)c3)nc3cccnc32)cc1	none (no result: Shiga inhibitor, Giardia FBPA inh, LmPK inh, Cycloheximide cs)
Cc1ccc(NC(=O)C2CCN(S(=O)(=O)c3ccc4c(c3)CCCC(=O)N4)CC2)c(Cl)c1	none (no result: Shiga inhibitor, Giardia FBPA inh, LmPK inh, Cycloheximide cs)
O=C(NCc1ccco1)c1cc2c(s1)CSC2	Sm TGR inh 17.8µM
O=C(NNS(=O)(=O)c1ccc(Br)cc1)c1ccccc1-n1cccc1	none (no result: Giardia FBPA inh)
Cc1ccccc1/C(N)=N/OC(=O)c1cccs1	Shiga inhibitor 61, LmPK inh inconclusive, Cycloheximide cs 27
Cc1nc2ccccn2c1C(=O)Nc1ccc(Cl)cc1	Cycloheximide cs 24.4
CCC(=O)NCc1ccc2[nH]c(C)cc2c1	Sm TGR inh 28µM, Giardia FBPA inh inconclusive
CCCNC(=O)OC[C@@H]1O[C@H](CCO/N=C(\C)CCN2CCc3nc(CC)c(CC)cc3C2)C=C[C@@H]1Oc1ccc(OC)cc1	none (no result: Tb PYK inh, Sm TGR inh, Shiga inhibitor, LmPK inh, Cycloheximide cs)
CC(=O)Nc1nc(C)c(-c2csc(Nc3cccc([N+](=O)[O-])c3)n2)s1	none
CC(C)c1ccc(-c2noc(SCC(=O)N3CCCCC3)n2)cc1	none (no result: Shiga inhibitor, Giardia FBPA inh, LmPK inh, Cycloheximide cs)
CN1CCN(c2ccc(-c3ccnn3C(=O)Nc3ccccc3)cc2)CC1	Cycloheximide cs 41 (no result: Sm TGR inh)
CCSc1nnc(-c2ccccc2N)c(=O)[nH]1	Shiga inhibitor 53, Cycloheximide cs 24
CCOC(=O)NC1(Nc2ccc(C)cc2)Oc2ccccc2O1	Tb PYK inh inconclusive, Sm TGR inh 39.8µM, Shiga inhibitor 46.4, Cycloheximide cs 55.1
CN(C)c1ccc(C=C2C(=O)NC(=S)NC2=O)cc1	Tb PYK inh 31.6µM (no result: Sm TGR inh, Shiga inhibitor, Giardia FBPA inh, LmPK inh, Cycloheximide cs)
O=C(NCc1ccc2c(c1)OCO2)c1cc2c(s1)CSC2	none
Cc1ccc(CN2CCN(Cc3ccc4cc(F)ccc4n3)CC2CCO)o1 (configuration not stated)	Sm TGR inh 18µM
CCN1CCN(Cc2c(O)ccc3c2O/C(=C\C=C\c2ccccc2)C3=O)CC1	Sm TGR inh 35µM, Cycloheximide cs 33
Cc1cc(/C=C2/C(=N)N3C(c4ccccc4)=CSC3=NC2=O)c(C)n1-c1ccccc1	Cycloheximide cs 20
COc1ccc2c(c1)CCc1c(C(=O)Nc3cc(OC)c(Cl)cc3OC)noc1-2	none (no result: Shiga inhibitor, Giardia FBPA inh, LmPK inh, Cycloheximide cs)
O=C(O)c1ccccc1-c1ccccc1C(=O)NCc1ccccc1Cl	Giardia FBPA inh inconclusive
CC(=O)c1ccc(NC(=O)CSc2nc(C3CCCC3)nc3c2c(=O)n(C)c(=O)n3C)cc1	none (no result: Shiga inhibitor, Giardia FBPA inh, LmPK inh, Cycloheximide cs)
COc1ccc(-n2c(N)c(C(=O)NCc3ccco3)sc2=S)cc1	none
Cc1nc2ccccn2c1C(=O)Nc1ccc2c(c1)OCCO2	Shiga inhibitor 112.1, Cycloheximide cs 44.6
CN=C(NC)NCc1ccccc1	none (no result: Sm TGR inh, Shiga inhibitor, Giardia FBPA inh, LmPK inh, Cycloheximide cs)
CCCOC(=O)c1cc(-c2ccc(C=O)o2)ccc1Cl	Cycloheximide cs 29
O=[N+]([O-])c1ccc(O)c(C=Nc2ccc3c(c2)OCCO3)c1	Shiga inhibitor 108, Cycloheximide cs 112
Cc1cc2cc(CNC(=O)NC3CCCCC3)ccc2[nH]1	Sm TGR inh inconclusive, Shiga inhibitor 40, Cycloheximide cs 18
CCOc1ccc(C(=O)OCc2cc(=O)n3nc(C4CCCCC4)sc3n2)cc1	none (no result: Shiga inhibitor, Giardia FBPA inh, LmPK inh, Cycloheximide cs)
O=C(COC(=O)c1cccnc1Cl)c1ccccc1	Shiga inhibitor 71, LmPK inh inconclusive, Cycloheximide cs 47 (no result: Giardia FBPA inh)
COc1ccc(Cl)cc1-c1ccc(C(=O)O)s1	none (no result: Tb PYK inh, Sm TGR inh, LmPK inh)
CC(C)n1nnnc1SCC(=O)NCCc1ccccc1	Cycloheximide cs 16
O=S(=O)(Nc1ccc(-c2cnco2)cc1)c1ccccc1	none
CCn1cc(C(=O)NC(=S)Nc2ccccc2[N+](=O)[O-])cn1	Shiga inhibitor 58, Cycloheximide cs 35 (no result: Giardia FBPA inh)
